High-throughput results as filed in PubChem BioAssay.
Cruzain Triton = qHTS Assay for Promiscuous and Specific Inhibitors of Cruzain (with detergent). AID 1478, 2009. purified cruzain, Z-FR-AMC fluorescence, 0.01% Triton. hit rate 0.43% among 200,000. Potency, µM, for the others: max response, negative = inhibition, hits mostly inhibitors;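 also: plate controls were neutral wells for no effect and buffer without enzyme for full effect; nearly all actives have a fitted effect of over 40% in size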
Target sequence (P25779 123-467 limits assumed): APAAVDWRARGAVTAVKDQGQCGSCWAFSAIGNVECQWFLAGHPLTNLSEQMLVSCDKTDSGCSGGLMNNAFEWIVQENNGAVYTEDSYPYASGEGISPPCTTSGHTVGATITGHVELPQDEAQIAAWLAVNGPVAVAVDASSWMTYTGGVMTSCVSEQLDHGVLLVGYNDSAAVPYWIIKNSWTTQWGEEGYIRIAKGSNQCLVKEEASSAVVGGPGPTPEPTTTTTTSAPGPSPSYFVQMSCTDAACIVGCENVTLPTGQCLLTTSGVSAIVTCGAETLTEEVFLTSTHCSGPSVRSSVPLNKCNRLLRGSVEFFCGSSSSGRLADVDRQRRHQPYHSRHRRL
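Detergent-containing run (0.01% Triton X-100) in acetate buffer pH 5.5 with 5 mM DTT: enzyme at 1.5 nM final, 15 min compound preincubation at room temperature, then 2 uM Z-FR-AMC substrate. Activity taken as 60 s fluorescence increase at 360/450 nm.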
Cruzain noTriton = qHTS Assay for Promiscuous and Specific Inhibitors of Cruzain (without detergent); Cruzipain (Trypanosoma cruzi), P25779; purified cruzain, Z-FR-AMC fluorescence, no detergent; Potency, µM, for inactives: max response, negative = inhibition, most hits filed as inhibitors; hit rate 2.3% among 200,000; AID 1476, 2009;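 also: plate controls were enzyme without inhibitor for no effect and buffer without enzyme for full effect; nearly all actives have a fitted effect of over 40% in size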
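Purified cruzain at 1.5 nM, pre-incubated 15 min with compound at room temperature in 100 mM sodium acetate pH 5.5, 5 mM DTT, 0.00005% Triton X-100. Reaction started with 2 uM Z-FR-AMC; AMC fluorescence increase over 60 s gives rate.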
Starred values were filed as active, the others as inactive; u = inconclusive. Most compounds without a hit are left out; they make up all but 2.5% or so of the library. Calls follow the shape of the dose curve; as a rule, active = well fitted curve in the direction sought with a large enough effect; inconclusive = small, poorly fitted or top-dose-only effect, or another doubt; inactive = no such curve, though single readings can be large; an effect the other way counts as inactive or inconclusive. Potency is read from the fitted curve at half-maximal effect.

SMILES	Cruzain Triton	Cruzain noTriton
CCS(=O)(=O)c1ncc(N(Cc2ccco2)Cc2sccc2C)c(C(=O)Nc2cc(C)ccc2C)n1	-4%	-27%
Cc1c(NC(=O)c2ccc(Cl)cc2)cc(C(C)C)c(O)c1S(=O)(=O)c1ccc(Cl)cc1	0%	32µM*
CCCOc1ccc(-c2nnn(CC(=O)c3c[nH]c4ccccc34)n2)cc1	2%	7.9µM*
CCC(C)c1ccc(OCC(=O)Nc2ccc3[nH]c(=O)[nH]c3c2)cc1 (stereo unspecified)	-2%	25µM*
CCOC(=O)c1c(-c2ccc(OC)c(OC)c2)csc1NC(=O)c1ccc(C)cc1	-2%	5%
CC(C)NC(=O)Cn1c(=O)nc(-c2ccccc2)c2ccccc21	-2%	-2%
O=C(NC(=Nc1nc2ccccc2o1)NC(=O)c1ccccc1)c1ccccc1	-2%	13µM*
CCn1c(SCc2nc3ccccc3s2)nnc1-c1ccccc1	7%	-11%
CC(C)OC(=O)CC(=O)CSc1nc(-c2ccc(F)cc2)cc(-c2ccccc2)c1C#N	-5%	-6%
CC(=O)N1CCC2(CC1)CN(c1ccccn1)C2	1%	-15%
CN1CCN(C2=C(Cl)C(=O)N(c3cccc(Cl)c3)C2=O)CC1	-26%	u
C=C1c2cccc(C(F)(F)F)c2O[C@H](C(=O)OCC)[C@@H]1CCCCCC	7%	-1%
Cc1c(Cc2ccc3c(c2)OCO3)sc(NC(=O)c2ccccc2)c1C(N)=O	-3%	25µM*
CC(=O)c1ccc(NC(=O)CSC2=Nc3ccccc3N=C(c3ccc(F)cc3)C2)cc1	-2%	2%
CCOc1ccc(CCNC(=O)c2ccc3c(c2)N(Cc2ccc(C)cc2)CCS3)cc1	-3%	u
O=C(CN1C(=O)c2ccccc2C1=O)Nc1ccc2c(c1)OCO2	1%	-15%
COc1cccc(CNC(=O)c2ccc(-c3nc(COc4ccccc4)c(C)o3)cc2)c1	-5%	20%
CCc1ccc(CNC(=O)c2cnc3sc(N4CCCC4)nn3c2=O)cc1	0%	-3%
CCOC(=O)c1cc(-c2ccccc2)sc1NC(=O)C(C)N1C(=O)NC(C)(c2ccc(Cl)cc2)C1=O (stereo unspecified)	0%	4µM*
Cc1ccc(-n2cc(C(=O)OCc3ccc(Cl)cc3)c3ccccc3c2=O)cc1	-1%	-7%
COc1ccccc1Nc1sc(C(=O)c2ccc3c(c2)OCO3)c(N)c1S(=O)(=O)c1ccccc1	-3%	7.9µM*
O=C1/C(=C\c2ccccc2)CCc2c1[nH]c1ccccc21	-1%	u
CCN(c1ccc(OC)cc1)S(=O)(=O)c1ccc2[nH]c3c(c2c1)CCCCC3	-3%	u
Cc1cc(C)c2c(-n3cccc3)c(C(=O)NCCc3ccc(Cl)cc3)sc2n1	4%	22%
Oc1oc(-c2ccccc2)nc1C=Nc1ccccc1	-10%	-10%
SMILES	Cruzain Triton	Cruzain noTriton
Cc1cc2nc(/N=C(\N)NC(=O)N3c4ccccc4Sc4ccccc43)nc(C)c2cc1C	-4%	16µM*
CCCCNC(=O)[C@@H](c1ccccc1)N1Cc2ccccc2C1=O	7%	5%
O=C(NCCOCCn1c(=O)oc2ccccc21)Nc1ccc(F)cc1F	0%	11%
CC(C)Oc1ccc(CNC(=O)c2ccc(CS(=O)Cc3ccccc3Cl)o2)cc1 (stereo unspecified)	1%	-3%
CCOC(=O)C1=NN(c2ccccc2)C2(S1)SC(C(C)=O)=C(C)N2c1ccccc1 (stereo unspecified)	-3%	10%
CC(=O)C1=C(C)NC(SCC(=O)c2ccc(F)cc2)=C(C#N)C1c1ccco1 (stereo unspecified)	-17%	-17%
CCOc1ccc(CNC(=O)CSc2nnc(C)c3c(C)n(-c4ccc(Cl)cc4)nc23)cc1	-4%	2%
COc1ccc(NC(=O)c2c(F)cccc2F)cc1S(=O)(=O)Nc1ccc(Br)cc1	-3%	16µM*
COC(=O)c1ccc(Oc2coc3cc(OCc4ccc([N+](=O)[O-])cc4)ccc3c2=O)cc1	-5%	10µM*
CCOC(=O)c1cc(-c2ccccc2)sc1NC(=O)C(C)N1C(=O)c2ccccc2C1=O (stereo unspecified)	-5%	25µM*
COc1cc(/C=N/NC(N)=O)cc(Br)c1OCc1ccccc1C	3%	20µM*
CN(C(=O)c1ccc2c(c1)N(Cc1ccc(F)cc1)C(=O)c1ccccc1S2(=O)=O)C1CCCCC1	-3%	19%
COc1cc(NC(=O)Nc2cccc(-c3noc(C)n3)c2)cc(OC)c1OC	-4%	1%
CCN(C(=O)c1cnc2ccc(C)cn2c1=O)c1ccccc1	-7%	-12%
O=C(NCCc1cn2ccccc2n1)C1CCCCC1	-4%	16µM*
COc1ccc(N2CCN(CCNC(=O)CCNS(=O)(=O)c3cccs3)CC2)cc1	2%	-7%
Cc1cccc(NC(=O)CSc2nc(-c3ccccc3)cn2-c2ccccc2)c1C	-1%	u
C/C(=N\NC(=O)c1ccc(C)cc1C)c1ccc2c(c1)Nc1ccccc1S2	-2%	u
Cc1cc(/C=C(\C#N)C(=O)NCCc2c[nH]c3ccccc23)c(C)n1C	-8%	0%
COc1ccc(C2Nc3ccccc3C(=O)N2Cc2ccco2)cc1COc1ccccc1F (stereo unspecified)	-7%	25µM*
O=C(N/N=C/c1c[nH]c2ccccc12)c1cc(-c2ccc(-c3ccccc3)cc2)n[nH]1	-6%	7.9µM*
Cc1cccc(Cn2c(C)c(C)c3cc(C(=O)NCc4ccco4)ccc32)c1	-6%	-19%
CC(=O)Nc1ccc(-c2cc(-c3ccccc3)nc(-c3ccccc3)n2)cc1	-3%	u
COCCn1c(=O)c(CCc2ccccc2)nc2cnc(Nc3cccc(OC)c3)nc21	3%	1%
COc1cccc(Cc2nc3ccccc3nc2SCC(=O)N2CCCc3ccccc32)c1	6%	-8%
SMILES	Cruzain Triton	Cruzain noTriton
CCN1CCN(c2oc(/C=C/c3ccc(OC)c(OC)c3)nc2C#N)CC1	-22%	20µM*
Cc1cc(C=O)c(C)n1-c1sc2c(c1C(=O)O)CCCC2	-3%	-2%
CCc1ccc(NC(=O)CCn2c(-c3ccc(OC)cc3)cc(C(C)=O)c2C)cc1	-7%	6%
O=C(Cc1ccccc1)NCC(=O)OCC(=O)c1ccc([N+](=O)[O-])cc1	-14%	-18%
Cc1ccc(S(=O)(=O)c2c(N)n(/N=C/c3ccco3)c3nc4ccccc4nc23)cc1C	-22%	16µM*
CCc1ccc(CNc2ccc(O)cc2)cc1	-21%	32µM*
Cc1nc(NC(=O)c2ccccc2)sc1-c1csc(NCCc2ccccc2)n1	-9%	u
CCn1nc(-c2cccs2)nc2c(=O)n(C)c(=O)nc1-2	2.2µM*	2µM*
Cc1ccc2oc(-c3cc(NC(=O)c4oc5ccccc5c4C)ccc3Cl)nc2c1	-1%	3.2µM*
COc1ccc(Cl)cc1NC(=O)Cn1nnc2sc3c(c2c1=O)CCC(C(C)(C)C)C3 (stereo unspecified)	0%	6%
Cc1ccc(C)c(CN2C(=O)c3ccccc3S(=O)(=O)c3ccc(C(=O)N4CCN(C)CC4)cc32)c1	1%	1%
N#Cc1c(C(F)(F)F)cc(-c2cccs2)nc1SCc1ccc(F)cc1	-1%	8%
O=C1CCCC2=C1C(c1cn(-c3ccccc3)nc1-c1cccs1)c1c([nH]c(=O)[nH]c1=O)N2 (stereo unspecified)	14µM*	13µM*
